What was measured:
Assay in all cases: log2 ratio of Biotin-Ahx-Ub-VS probe labelling (fragment/DMSO); higher = less target engagement (more negative = stronger competition), active = hit call of the paper (q ≤ 0.05, log2 ratio ≤ -1)
Conditions in all cases: compound concentration: 200 uM; treatment time: 3 h
USP19 = molecular target: T1, USP19 (UniProt O94966)
T1 sequence (whole entry): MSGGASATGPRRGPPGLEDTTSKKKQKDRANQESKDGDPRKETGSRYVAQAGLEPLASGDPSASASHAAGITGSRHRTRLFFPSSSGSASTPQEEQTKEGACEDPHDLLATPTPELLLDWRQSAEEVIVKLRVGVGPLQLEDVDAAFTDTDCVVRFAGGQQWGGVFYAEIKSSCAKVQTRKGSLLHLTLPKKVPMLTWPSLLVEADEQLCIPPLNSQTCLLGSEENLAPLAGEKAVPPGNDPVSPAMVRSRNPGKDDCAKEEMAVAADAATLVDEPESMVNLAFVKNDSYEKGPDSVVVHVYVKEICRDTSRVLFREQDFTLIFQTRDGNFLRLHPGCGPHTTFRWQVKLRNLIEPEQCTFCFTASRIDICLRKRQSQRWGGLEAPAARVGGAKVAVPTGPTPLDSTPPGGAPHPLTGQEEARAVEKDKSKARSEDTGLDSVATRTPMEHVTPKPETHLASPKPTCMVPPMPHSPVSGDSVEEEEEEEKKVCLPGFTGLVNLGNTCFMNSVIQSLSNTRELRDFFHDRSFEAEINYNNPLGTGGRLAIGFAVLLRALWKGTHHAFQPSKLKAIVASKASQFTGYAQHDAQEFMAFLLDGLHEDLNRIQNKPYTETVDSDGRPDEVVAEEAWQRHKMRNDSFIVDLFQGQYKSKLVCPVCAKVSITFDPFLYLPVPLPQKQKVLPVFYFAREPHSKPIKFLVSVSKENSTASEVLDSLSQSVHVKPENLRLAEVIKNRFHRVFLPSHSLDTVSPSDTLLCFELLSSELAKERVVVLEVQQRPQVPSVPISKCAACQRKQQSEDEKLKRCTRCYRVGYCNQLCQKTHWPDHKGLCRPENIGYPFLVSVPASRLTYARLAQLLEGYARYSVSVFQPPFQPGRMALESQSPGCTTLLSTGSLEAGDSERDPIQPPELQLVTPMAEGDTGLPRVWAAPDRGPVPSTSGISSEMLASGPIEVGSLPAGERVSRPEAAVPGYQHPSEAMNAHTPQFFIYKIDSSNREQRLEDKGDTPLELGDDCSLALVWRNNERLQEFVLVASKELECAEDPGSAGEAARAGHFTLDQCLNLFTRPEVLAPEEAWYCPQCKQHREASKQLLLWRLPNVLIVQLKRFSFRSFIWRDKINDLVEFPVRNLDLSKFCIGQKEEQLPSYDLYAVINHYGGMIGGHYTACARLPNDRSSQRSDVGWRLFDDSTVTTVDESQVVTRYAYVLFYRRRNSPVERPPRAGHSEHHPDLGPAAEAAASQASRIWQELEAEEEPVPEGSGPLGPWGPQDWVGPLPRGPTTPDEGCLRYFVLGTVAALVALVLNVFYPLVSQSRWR
Method in brief: (§1)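 HEK293T lysate in Tris/CHAPS/IGEPAL buffer with protease inhibitors (495 µg per sample) was given fragment at 200 µM or vehicle for 3 h, in triplicate. It then received Biotin-Ahx-Ub-VS at 0.5 µM final for 1 h. Labelled DUBs were NeutrAvidin-enriched, digested with LysC and trypsin, and run by diaPASEF LC-MS/MS. Values are average log2 fragment/vehicle ratios by unpaired t-test on global-median-normalised Spectronaut quantities of proteins with ≥2 unique peptides.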

USP22 = molecular target: T2, USP22 (UniProt Q9UPT9)
T2 sequence (whole entry): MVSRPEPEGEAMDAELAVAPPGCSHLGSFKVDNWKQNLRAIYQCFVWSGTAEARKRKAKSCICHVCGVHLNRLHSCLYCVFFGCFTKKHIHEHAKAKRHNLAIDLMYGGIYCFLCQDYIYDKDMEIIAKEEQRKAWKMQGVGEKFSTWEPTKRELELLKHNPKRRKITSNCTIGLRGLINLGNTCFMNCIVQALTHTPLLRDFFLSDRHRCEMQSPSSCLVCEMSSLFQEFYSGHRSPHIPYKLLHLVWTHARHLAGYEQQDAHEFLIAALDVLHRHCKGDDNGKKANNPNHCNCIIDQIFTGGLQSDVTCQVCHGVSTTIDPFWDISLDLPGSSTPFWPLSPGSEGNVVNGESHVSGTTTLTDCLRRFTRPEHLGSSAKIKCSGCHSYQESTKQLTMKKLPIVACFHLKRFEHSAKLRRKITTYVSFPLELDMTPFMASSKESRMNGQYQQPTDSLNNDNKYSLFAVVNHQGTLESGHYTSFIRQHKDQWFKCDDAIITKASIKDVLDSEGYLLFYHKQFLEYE
Method in brief: as §1

USP24 = USP24 (UniProt Q9UPU5)
USP24, sequence (Q9UPU5 whole entry): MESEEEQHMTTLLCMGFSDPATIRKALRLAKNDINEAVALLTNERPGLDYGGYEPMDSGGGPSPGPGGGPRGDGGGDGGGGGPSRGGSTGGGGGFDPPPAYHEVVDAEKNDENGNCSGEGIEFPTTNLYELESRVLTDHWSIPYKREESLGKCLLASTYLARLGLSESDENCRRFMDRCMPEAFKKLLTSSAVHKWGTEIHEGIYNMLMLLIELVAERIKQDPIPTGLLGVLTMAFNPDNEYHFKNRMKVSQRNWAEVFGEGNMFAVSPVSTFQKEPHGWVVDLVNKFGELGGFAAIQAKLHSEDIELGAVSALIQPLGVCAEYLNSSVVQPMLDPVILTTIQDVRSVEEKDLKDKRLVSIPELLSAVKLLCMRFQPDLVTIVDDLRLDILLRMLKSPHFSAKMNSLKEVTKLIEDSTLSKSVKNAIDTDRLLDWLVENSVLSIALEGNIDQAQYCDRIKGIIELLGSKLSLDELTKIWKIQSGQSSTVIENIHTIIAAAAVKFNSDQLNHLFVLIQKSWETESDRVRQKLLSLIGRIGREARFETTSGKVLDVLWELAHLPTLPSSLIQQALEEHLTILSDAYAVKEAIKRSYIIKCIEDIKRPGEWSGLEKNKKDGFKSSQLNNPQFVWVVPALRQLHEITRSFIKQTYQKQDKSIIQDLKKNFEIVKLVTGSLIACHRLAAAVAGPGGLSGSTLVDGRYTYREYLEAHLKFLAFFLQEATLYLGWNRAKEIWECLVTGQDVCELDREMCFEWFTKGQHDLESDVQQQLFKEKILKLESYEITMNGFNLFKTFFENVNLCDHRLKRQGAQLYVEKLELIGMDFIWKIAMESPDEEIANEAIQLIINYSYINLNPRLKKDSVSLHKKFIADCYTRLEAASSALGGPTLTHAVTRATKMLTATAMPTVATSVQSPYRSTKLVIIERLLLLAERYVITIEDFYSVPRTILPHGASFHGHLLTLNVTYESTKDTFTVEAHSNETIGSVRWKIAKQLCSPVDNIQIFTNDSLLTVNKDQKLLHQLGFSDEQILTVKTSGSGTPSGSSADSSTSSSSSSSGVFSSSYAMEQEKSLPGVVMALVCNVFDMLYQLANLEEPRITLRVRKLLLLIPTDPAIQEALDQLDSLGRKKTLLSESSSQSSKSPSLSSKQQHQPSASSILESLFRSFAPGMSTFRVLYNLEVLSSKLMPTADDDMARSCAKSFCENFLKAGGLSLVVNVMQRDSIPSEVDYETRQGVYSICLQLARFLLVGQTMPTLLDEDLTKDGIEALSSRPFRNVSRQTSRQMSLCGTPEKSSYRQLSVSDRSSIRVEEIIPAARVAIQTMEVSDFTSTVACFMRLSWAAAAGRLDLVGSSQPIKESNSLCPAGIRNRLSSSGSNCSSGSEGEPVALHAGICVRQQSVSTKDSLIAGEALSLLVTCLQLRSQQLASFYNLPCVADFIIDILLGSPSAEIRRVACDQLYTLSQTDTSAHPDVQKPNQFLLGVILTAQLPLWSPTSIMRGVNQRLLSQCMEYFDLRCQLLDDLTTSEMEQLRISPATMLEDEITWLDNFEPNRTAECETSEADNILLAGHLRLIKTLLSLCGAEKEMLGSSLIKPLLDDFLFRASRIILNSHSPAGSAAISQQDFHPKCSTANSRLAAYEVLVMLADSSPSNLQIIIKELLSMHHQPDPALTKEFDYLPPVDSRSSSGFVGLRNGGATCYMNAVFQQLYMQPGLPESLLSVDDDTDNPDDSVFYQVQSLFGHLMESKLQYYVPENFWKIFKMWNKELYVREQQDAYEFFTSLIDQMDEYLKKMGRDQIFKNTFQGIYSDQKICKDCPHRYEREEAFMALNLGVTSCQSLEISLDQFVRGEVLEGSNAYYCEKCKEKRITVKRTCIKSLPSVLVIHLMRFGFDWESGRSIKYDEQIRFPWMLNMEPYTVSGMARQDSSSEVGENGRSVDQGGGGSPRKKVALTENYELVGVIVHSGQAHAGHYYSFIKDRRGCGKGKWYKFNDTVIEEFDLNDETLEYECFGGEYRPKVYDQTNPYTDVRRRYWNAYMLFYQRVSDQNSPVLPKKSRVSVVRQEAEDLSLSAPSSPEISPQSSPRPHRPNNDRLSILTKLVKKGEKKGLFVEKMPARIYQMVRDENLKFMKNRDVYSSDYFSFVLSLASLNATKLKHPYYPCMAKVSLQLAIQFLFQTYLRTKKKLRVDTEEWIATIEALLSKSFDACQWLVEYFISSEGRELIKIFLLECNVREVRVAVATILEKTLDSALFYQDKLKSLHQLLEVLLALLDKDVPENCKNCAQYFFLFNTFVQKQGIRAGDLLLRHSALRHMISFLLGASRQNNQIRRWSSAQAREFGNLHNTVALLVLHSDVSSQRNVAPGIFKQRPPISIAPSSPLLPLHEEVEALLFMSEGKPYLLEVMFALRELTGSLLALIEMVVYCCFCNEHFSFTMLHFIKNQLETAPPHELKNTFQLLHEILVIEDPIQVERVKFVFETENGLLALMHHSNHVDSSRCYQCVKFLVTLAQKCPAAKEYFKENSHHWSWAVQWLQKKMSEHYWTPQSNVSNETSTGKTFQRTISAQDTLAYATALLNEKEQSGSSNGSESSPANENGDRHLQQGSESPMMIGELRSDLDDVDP
Method in brief: as §1

USP25 = molecular target: T3, USP25 (UniProt Q9UHP3)
T3 sequence (whole entry): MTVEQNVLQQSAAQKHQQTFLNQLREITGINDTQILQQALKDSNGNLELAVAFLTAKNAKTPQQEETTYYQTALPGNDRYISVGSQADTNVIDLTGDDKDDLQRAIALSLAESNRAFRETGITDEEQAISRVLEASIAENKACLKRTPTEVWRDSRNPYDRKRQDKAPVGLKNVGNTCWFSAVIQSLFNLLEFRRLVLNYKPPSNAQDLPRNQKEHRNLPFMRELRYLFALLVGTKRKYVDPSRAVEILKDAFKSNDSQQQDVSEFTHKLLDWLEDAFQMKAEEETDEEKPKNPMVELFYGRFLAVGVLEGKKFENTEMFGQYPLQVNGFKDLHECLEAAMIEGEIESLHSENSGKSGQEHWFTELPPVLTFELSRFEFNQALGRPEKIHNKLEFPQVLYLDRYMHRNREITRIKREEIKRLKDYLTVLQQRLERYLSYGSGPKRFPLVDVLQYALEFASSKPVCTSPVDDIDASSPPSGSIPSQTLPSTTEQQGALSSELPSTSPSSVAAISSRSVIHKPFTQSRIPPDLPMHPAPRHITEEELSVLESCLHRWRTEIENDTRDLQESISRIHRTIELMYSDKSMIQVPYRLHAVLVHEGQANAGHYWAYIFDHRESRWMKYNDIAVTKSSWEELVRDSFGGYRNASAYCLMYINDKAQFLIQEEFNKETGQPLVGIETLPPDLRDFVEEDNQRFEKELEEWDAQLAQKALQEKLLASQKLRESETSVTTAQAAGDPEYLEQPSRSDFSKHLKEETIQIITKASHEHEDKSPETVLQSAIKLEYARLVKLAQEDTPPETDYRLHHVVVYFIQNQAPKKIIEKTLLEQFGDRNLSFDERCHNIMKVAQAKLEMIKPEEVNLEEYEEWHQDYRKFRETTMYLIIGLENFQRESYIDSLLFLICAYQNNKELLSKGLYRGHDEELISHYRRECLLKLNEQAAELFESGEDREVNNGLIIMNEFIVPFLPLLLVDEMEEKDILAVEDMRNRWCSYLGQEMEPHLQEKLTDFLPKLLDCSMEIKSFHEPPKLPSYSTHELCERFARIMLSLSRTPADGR
Method in brief: as §1

USP28 = molecular target: T4, USP28 (UniProt Q96RU2)
T4 sequence (whole entry): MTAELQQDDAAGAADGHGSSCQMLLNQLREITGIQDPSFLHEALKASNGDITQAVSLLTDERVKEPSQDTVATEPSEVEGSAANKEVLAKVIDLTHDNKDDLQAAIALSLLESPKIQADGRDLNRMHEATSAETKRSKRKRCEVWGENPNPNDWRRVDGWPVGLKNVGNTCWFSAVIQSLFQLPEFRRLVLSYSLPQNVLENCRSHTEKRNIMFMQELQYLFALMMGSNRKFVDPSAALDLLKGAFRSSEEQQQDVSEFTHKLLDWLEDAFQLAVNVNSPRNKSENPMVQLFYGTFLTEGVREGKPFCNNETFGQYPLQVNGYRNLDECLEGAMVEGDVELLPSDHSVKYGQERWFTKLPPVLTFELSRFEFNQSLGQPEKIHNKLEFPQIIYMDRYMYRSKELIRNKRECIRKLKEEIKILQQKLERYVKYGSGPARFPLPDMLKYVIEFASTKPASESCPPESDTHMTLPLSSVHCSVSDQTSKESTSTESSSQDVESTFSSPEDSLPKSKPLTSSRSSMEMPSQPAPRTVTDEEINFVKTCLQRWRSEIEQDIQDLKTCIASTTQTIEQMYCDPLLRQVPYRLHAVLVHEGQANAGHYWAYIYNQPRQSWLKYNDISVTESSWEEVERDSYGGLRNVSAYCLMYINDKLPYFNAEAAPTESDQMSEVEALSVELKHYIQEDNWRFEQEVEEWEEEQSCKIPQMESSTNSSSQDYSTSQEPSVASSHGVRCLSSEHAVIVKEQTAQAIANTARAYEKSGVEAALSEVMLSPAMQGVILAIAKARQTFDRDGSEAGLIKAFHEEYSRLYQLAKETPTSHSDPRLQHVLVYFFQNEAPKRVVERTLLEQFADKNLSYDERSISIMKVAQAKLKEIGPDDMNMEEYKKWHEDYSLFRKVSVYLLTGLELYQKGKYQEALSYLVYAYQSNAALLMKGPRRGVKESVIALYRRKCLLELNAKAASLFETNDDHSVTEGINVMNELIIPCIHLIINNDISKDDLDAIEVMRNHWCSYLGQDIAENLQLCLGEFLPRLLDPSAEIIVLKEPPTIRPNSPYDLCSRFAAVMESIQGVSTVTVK
Method in brief: as §1

Measured: log2 ratio of Biotin-Ahx-Ub-VS probe labelling

O=C(CCl)NCC1(c2ccccc2)CC1
inactive: USP19 -0.058 | USP22 0.0204 | USP24 -0.208 | USP25 -0.366 | USP28 -0.447
